# Test results published in ChEMBL document CHEMBL3433997, “St. Jude Leishmania screening dataset” (2016).
# Target: Solute carrier family 2, facilitated glucose transporter member 1 (Homo sapiens) (UniProt P11166)
# Assay: ST_JUDE_LEISH: Cytotoxicity at 2uM final concentration against transgenic Leishmania Mexicana promastigotes LmGLUT1 that are glucose transport deficient and complemented with the human glucose transporter GLUT1. Activity is measured by DNA content using SYBR green in vitro
# Assay type: functional
# Sequence of Solute carrier family 2, facilitated glucose transporter member 1 (Homo sapiens) (P11166 whole entry): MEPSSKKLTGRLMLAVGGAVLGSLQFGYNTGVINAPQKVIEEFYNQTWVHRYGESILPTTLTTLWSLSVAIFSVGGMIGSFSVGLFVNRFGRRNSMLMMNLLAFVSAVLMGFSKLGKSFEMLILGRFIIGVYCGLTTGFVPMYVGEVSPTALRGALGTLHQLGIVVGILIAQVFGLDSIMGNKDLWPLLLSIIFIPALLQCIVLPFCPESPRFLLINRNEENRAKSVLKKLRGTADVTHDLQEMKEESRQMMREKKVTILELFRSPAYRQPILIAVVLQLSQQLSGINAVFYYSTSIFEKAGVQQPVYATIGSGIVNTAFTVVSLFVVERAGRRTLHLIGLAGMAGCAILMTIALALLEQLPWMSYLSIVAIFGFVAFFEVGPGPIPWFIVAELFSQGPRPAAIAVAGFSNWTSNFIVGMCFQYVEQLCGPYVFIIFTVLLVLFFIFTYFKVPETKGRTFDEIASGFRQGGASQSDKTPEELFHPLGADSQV
row,SMILES,inhibition
1,CC(C)Cn1ncc2c3c(N)nc(N)nc3ccc21,4.46%
2,Cc1cccc2nc(-c3ccc(-c4ccc(CNCCNC(=O)c5ccnn5C)cc4)s3)[nH]c12,9.45%
3,COc1ccc2nc(C)cc(NCc3ccc4ccccc4c3)c2c1,12.8%
4,COc1cc2nc(Nc3ccc(C)cc3)nc(Nc3ccc(C)cc3)c2cc1OC,100%
5,CCN1CCC(N2CCC(C(=O)Nc3cccc(-c4cccc(Cl)c4)c3)CC2)CC1,0.8%
6,CCCN(CCC)CCCNc1ccc(C(=O)Nc2ccc(C)c(F)c2)cc1[N+](=O)[O-],76.3%
7,O=C(NCCN1CCOCC1)c1csc(C2CCCN(C(=O)c3ccc(O)c(-c4cc(Cl)cc(Cl)c4)c3)C2)n1 (stereo not given),8.92%
8,COc1ccc(CC2(c3ccc(F)cc3)N=C(N)N(CCCc3cccnc3)C2=O)cc1 (stereo not given),2.7%
9,COc1ccc(CNC2Cc3ccccc3C2)cc1-c1ccc(OC)c(S(=O)(=O)NCCN2CCCC2)c1,1.59%
10,Cc1cc(-c2ccc(Cl)cc2)c2c(N)c(C(=O)Nc3ccc(F)cc3)sc2n1,0.19%
11,Cc1ccc2nc(C)cc(N/N=C/c3ccc([N+](=O)[O-])cc3)c2c1,104%
12,N#Cc1ccc(-c2ccc(C(=O)NCCCCN3CCC(c4ccc5c(c4OCc4ccncc4)CCCC5)CC3)cc2)cc1,0.21%
13,N#Cc1ccnc(-c2ccc(CNC3CCN(CC4Cn5c(=O)ccc6ccc(F)c4c65)CC3)cc2)c1 (stereo not given),9.83%
14,COc1cc2nc(N3CCC(CNC(=O)c4ccc(-c5ccccc5)cc4)CC3)nc(N)c2cc1OC,1.43%
15,Clc1ccc(-c2cc3c(NCc4ccncc4)nccc3s2)cc1,6.24%
16,Cc1cc2nc(-c3ccc(/C=C/C(=O)NCCCc4ccccc4)cc3)[nH]c2cc1C,4.43%
17,CCc1ccc(C2CCN(CCCCNC(=O)c3ccc(NC(=O)c4ccc(Cl)cc4)cc3)CC2)c(OCCO)c1,3.01%
18,O=C(NCCCc1ccccc1)c1csc(C2CCCN(C(=O)c3ccc(O)c(-c4ccccc4)c3)C2)n1 (stereo not given),2.11%
19,Fc1ccccc1COc1ccc(Nc2ncnc3ccc(I)cc23)cc1Cl,18.2%
20,CCCCC(=O)Nc1ccc(Nc2nc(C)cc(N3CCCC3)n2)cc1,2.54%

row,SMILES,inhibition
1,CSCCCN1CCC(O)(c2ccc3oc(C(=O)Nc4ccc5sc(C)nc5c4)cc3c2)CC1,23.3%
2,CNC(=O)c1cnc(Nc2ccc(OCC(O)CN(C)C)cc2)nc1Nc1cccc(Br)c1 (stereo not given),11.4%
3,CC(C)(C)c1ccc(NC(=O)c2cccc(CN3CCCN(Cc4cccc(C#N)c4)CC3)c2)cc1,5.1%
4,CC1(C)NC(N)=NC(=N)N1OCCCOc1ccc([N+](=O)[O-])cc1,0.81%
5,CCCn1c(O)nnc1SCC(=O)Nc1cc(Cl)ccc1Cl,-1.37%
6,Cc1ccccc1OCC(=O)Nc1ccc(-c2nc3cc4ccccc4cc3[nH]2)cc1,7.32%
7,COc1ccc2nccc([C@@H](O)CN3CCC(NC(=O)/C=C/c4cccc(NC(C)=O)c4)CC3)c2c1,3.71%
8,COc1ccc(Nc2nc(NCc3cccc(NS(C)(=O)=O)c3)cc(-c3ccc(OC)cc3)n2)cc1,4.4%
9,N=C(N)c1ccc(NC(=O)Cc2nc3cc(C(=N)N)ccc3[nH]2)cc1,-0.77%
10,O=S(=O)(NCCN1CCCC1)c1ccc(-c2ccc(CNCc3ccsc3)cc2)s1,10.5%
11,CC(C)NCc1cccc(-c2cccc(-c3nc4cc(F)ccc4[nH]3)c2)c1,14.2%
12,COc1cc2nc(N3CCC(CNC(=O)c4ccc(NC(=O)c5ccc(Cl)cc5)cc4)CC3)nc(N)c2cc1OC,0.04%
13,Cc1cc(NC(=O)NCCN2CCC(NC(=O)c3ccc(F)cc3)CC2)c2ccccc2n1,-0.27%
14,CC(CN(C)C)Oc1ccc2nc(-c3cccc(OCc4ccccc4)c3)[nH]c2c1C#N (stereo not given),-1.18%
15,Cc1c(C)n(C2CCCCC2)c2ncnc(OC3CCN(CC(=O)NC4CC4)CC3)c12,-0.52%
16,OCC1CCN(Cc2ccc(-c3cccc(-c4nc5cc(C(F)(F)F)ccc5[nH]4)c3)cc2)CC1,-1%
17,Cc1cc(O)c2c3c1C(=O)C=C1C3c3c(c(O)cc(O)c3C(=O)C1(C)C)C2=O (stereo not given),-4.69%
18,COc1ccc(NC(=O)CCNc2cc(C)nc(Nc3ccccc3)n2)cc1,5.84%
19,O=C(Nc1ccc(CCNC2=NCCN2)cc1)Nc1ccc(CCNC2=NCCN2)cc1,3.77%
20,Nc1nc(N)c2c(CCc3ccc(Cl)c(Cl)c3)cccc2n1,10.7%

# Target: Hexose transporter 1 (Plasmodium falciparum) (UniProt O97467)
# Assay: ST_JUDE_LEISH: Cytotoxicity at 2uM final concentration against transgenic Leishmania Mexicana promastigotes LmPfHT that are glucose transport deficient and complemented with the Plasmodium falciparum hexose transporter. Activity is measured by DNA content using SYBR green in vitro
# Assay type: functional
row,SMILES,inhibition
1,CC(C)Cn1ncc2c3c(N)nc(N)nc3ccc21,5.97%
2,Cc1cccc2nc(-c3ccc(-c4ccc(CNCCNC(=O)c5ccnn5C)cc4)s3)[nH]c12,9.43%
3,COc1ccc2nc(C)cc(NCc3ccc4ccccc4c3)c2c1,9.9%
4,COc1cc2nc(Nc3ccc(C)cc3)nc(Nc3ccc(C)cc3)c2cc1OC,101%
5,CCN1CCC(N2CCC(C(=O)Nc3cccc(-c4cccc(Cl)c4)c3)CC2)CC1,-1.24%
6,CCCN(CCC)CCCNc1ccc(C(=O)Nc2ccc(C)c(F)c2)cc1[N+](=O)[O-],74.6%
7,O=C(NCCN1CCOCC1)c1csc(C2CCCN(C(=O)c3ccc(O)c(-c4cc(Cl)cc(Cl)c4)c3)C2)n1 (stereo not given),1.79%
8,COc1ccc(CC2(c3ccc(F)cc3)N=C(N)N(CCCc3cccnc3)C2=O)cc1 (stereo not given),1.49%
9,COc1ccc(CNC2Cc3ccccc3C2)cc1-c1ccc(OC)c(S(=O)(=O)NCCN2CCCC2)c1,1.67%
10,Cc1cc(-c2ccc(Cl)cc2)c2c(N)c(C(=O)Nc3ccc(F)cc3)sc2n1,-2.52%
11,Cc1ccc2nc(C)cc(N/N=C/c3ccc([N+](=O)[O-])cc3)c2c1,101%
12,N#Cc1ccc(-c2ccc(C(=O)NCCCCN3CCC(c4ccc5c(c4OCc4ccncc4)CCCC5)CC3)cc2)cc1,3.1%
13,N#Cc1ccnc(-c2ccc(CNC3CCN(CC4Cn5c(=O)ccc6ccc(F)c4c65)CC3)cc2)c1 (stereo not given),8.44%
14,COc1cc2nc(N3CCC(CNC(=O)c4ccc(-c5ccccc5)cc4)CC3)nc(N)c2cc1OC,1.28%
15,Clc1ccc(-c2cc3c(NCc4ccncc4)nccc3s2)cc1,4.38%
16,Cc1cc2nc(-c3ccc(/C=C/C(=O)NCCCc4ccccc4)cc3)[nH]c2cc1C,2.87%
17,CCc1ccc(C2CCN(CCCCNC(=O)c3ccc(NC(=O)c4ccc(Cl)cc4)cc3)CC2)c(OCCO)c1,2.33%
18,O=C(NCCCc1ccccc1)c1csc(C2CCCN(C(=O)c3ccc(O)c(-c4ccccc4)c3)C2)n1 (stereo not given),0.46%
19,Fc1ccccc1COc1ccc(Nc2ncnc3ccc(I)cc23)cc1Cl,9.09%
20,CCCCC(=O)Nc1ccc(Nc2nc(C)cc(N3CCCC3)n2)cc1,3.88%

row,SMILES,inhibition
1,CSCCCN1CCC(O)(c2ccc3oc(C(=O)Nc4ccc5sc(C)nc5c4)cc3c2)CC1,24.5%
2,CNC(=O)c1cnc(Nc2ccc(OCC(O)CN(C)C)cc2)nc1Nc1cccc(Br)c1 (stereo not given),11.1%
3,CC(C)(C)c1ccc(NC(=O)c2cccc(CN3CCCN(Cc4cccc(C#N)c4)CC3)c2)cc1,1.26%
4,CC1(C)NC(N)=NC(=N)N1OCCCOc1ccc([N+](=O)[O-])cc1,0.61%
5,CCCn1c(O)nnc1SCC(=O)Nc1cc(Cl)ccc1Cl,-0.49%
6,Cc1ccccc1OCC(=O)Nc1ccc(-c2nc3cc4ccccc4cc3[nH]2)cc1,3.71%
7,COc1ccc2nccc([C@@H](O)CN3CCC(NC(=O)/C=C/c4cccc(NC(C)=O)c4)CC3)c2c1,3.46%
8,COc1ccc(Nc2nc(NCc3cccc(NS(C)(=O)=O)c3)cc(-c3ccc(OC)cc3)n2)cc1,5.23%
9,N=C(N)c1ccc(NC(=O)Cc2nc3cc(C(=N)N)ccc3[nH]2)cc1,-0.09%
10,O=S(=O)(NCCN1CCCC1)c1ccc(-c2ccc(CNCc3ccsc3)cc2)s1,7.66%
11,CC(C)NCc1cccc(-c2cccc(-c3nc4cc(F)ccc4[nH]3)c2)c1,11.4%
12,COc1cc2nc(N3CCC(CNC(=O)c4ccc(NC(=O)c5ccc(Cl)cc5)cc4)CC3)nc(N)c2cc1OC,0.98%
13,Cc1cc(NC(=O)NCCN2CCC(NC(=O)c3ccc(F)cc3)CC2)c2ccccc2n1,-0.3%
14,CC(CN(C)C)Oc1ccc2nc(-c3cccc(OCc4ccccc4)c3)[nH]c2c1C#N (stereo not given),0.94%
15,Cc1c(C)n(C2CCCCC2)c2ncnc(OC3CCN(CC(=O)NC4CC4)CC3)c12,-3.58%
16,OCC1CCN(Cc2ccc(-c3cccc(-c4nc5cc(C(F)(F)F)ccc5[nH]4)c3)cc2)CC1,1.12%
17,Cc1cc(O)c2c3c1C(=O)C=C1C3c3c(c(O)cc(O)c3C(=O)C1(C)C)C2=O (stereo not given),-5.26%
18,COc1ccc(NC(=O)CCNc2cc(C)nc(Nc3ccccc3)n2)cc1,5.64%
19,O=C(Nc1ccc(CCNC2=NCCN2)cc1)Nc1ccc(CCNC2=NCCN2)cc1,3.97%
20,Nc1nc(N)c2c(CCc3ccc(Cl)c(Cl)c3)cccc2n1,11.2%
